Source: the supplement of paper PMC11732987, “Enantioselective OTUD7B fragment discovery through chemoproteomics screening and high-throughput optimisation” (Communications Chemistry, 2025)

Legend:
Test in all cases: log2 ratio of Biotin-Ahx-Ub-VS probe labelling (fragment/DMSO); higher = less target engagement (more negative = stronger competition), active = hit call of the paper (q ≤ 0.05, log2 ratio ≤ -1)
Conditions in all cases: compound concentration: 200 uM; treatment time: 3 h
USP19 = target: T1, USP19 (UniProt O94966)
T1 sequence (whole entry): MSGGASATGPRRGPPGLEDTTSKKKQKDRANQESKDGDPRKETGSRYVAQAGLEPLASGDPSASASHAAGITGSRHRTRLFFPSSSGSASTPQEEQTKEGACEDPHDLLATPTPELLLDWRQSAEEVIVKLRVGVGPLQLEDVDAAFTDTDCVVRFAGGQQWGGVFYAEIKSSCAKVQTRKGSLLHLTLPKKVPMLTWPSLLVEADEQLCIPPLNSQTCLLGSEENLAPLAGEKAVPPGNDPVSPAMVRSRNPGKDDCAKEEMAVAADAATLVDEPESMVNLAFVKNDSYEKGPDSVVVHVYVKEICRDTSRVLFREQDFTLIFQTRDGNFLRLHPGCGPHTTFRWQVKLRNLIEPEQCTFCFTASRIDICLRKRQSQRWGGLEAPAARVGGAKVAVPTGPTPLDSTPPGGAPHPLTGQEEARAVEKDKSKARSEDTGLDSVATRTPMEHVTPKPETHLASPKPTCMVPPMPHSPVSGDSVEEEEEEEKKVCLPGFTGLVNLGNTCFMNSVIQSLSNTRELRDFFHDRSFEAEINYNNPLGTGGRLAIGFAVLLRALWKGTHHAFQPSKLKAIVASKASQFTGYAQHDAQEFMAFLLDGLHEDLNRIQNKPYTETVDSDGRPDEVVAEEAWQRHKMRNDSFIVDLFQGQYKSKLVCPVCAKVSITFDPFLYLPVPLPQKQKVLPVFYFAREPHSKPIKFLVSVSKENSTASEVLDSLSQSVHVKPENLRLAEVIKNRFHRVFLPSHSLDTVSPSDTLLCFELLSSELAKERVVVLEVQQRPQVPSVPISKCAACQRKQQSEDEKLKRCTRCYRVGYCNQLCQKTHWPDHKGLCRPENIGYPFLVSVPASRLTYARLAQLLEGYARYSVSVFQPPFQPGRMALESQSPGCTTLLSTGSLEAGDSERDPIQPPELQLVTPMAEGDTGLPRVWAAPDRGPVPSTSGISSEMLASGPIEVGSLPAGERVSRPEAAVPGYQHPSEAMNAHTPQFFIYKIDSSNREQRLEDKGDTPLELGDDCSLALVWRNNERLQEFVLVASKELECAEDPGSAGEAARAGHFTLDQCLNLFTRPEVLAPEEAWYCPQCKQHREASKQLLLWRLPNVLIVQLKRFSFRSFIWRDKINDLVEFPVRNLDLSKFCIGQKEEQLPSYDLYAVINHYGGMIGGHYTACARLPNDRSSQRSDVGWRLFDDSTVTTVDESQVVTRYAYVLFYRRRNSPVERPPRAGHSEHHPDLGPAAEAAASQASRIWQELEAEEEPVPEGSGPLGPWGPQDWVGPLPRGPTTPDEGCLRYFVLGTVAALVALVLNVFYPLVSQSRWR
Summary of the method: (§1)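 Each value is an average log2 ratio of fragment to vehicle, tested by unpaired t-test. The underlying Spectronaut label-free quantities were global-median-normalised, and only proteins with ≥2 unique peptides were included. Triplicate HEK293T lysate samples (495 µg) were exposed to fragment at 200 µM or vehicle for 3 h, then to Biotin-Ahx-Ub-VS at 0.5 µM final for 1 h, before NeutrAvidin enrichment of labelled DUBs, LysC and trypsin digestion, and diaPASEF LC-MS/MS.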

USP22 = target: T2, USP22 (UniProt Q9UPT9)
T2 sequence (whole entry): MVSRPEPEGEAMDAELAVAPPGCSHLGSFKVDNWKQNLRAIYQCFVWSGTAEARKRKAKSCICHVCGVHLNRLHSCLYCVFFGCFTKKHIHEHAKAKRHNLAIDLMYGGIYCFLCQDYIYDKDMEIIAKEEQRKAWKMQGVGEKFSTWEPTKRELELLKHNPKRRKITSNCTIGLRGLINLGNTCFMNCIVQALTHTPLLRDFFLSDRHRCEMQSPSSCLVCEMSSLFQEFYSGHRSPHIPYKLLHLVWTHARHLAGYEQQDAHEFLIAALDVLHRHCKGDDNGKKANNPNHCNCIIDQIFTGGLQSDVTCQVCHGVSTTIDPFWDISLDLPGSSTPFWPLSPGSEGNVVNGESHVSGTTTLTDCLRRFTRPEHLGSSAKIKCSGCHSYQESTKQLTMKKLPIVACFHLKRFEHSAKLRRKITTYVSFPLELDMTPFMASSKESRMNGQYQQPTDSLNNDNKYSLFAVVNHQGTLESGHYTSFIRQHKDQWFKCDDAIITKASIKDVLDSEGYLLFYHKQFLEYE
Summary of the method: as §1

USP24 = USP24 (UniProt Q9UPU5)
Chain of USP24 (Q9UPU5 whole entry): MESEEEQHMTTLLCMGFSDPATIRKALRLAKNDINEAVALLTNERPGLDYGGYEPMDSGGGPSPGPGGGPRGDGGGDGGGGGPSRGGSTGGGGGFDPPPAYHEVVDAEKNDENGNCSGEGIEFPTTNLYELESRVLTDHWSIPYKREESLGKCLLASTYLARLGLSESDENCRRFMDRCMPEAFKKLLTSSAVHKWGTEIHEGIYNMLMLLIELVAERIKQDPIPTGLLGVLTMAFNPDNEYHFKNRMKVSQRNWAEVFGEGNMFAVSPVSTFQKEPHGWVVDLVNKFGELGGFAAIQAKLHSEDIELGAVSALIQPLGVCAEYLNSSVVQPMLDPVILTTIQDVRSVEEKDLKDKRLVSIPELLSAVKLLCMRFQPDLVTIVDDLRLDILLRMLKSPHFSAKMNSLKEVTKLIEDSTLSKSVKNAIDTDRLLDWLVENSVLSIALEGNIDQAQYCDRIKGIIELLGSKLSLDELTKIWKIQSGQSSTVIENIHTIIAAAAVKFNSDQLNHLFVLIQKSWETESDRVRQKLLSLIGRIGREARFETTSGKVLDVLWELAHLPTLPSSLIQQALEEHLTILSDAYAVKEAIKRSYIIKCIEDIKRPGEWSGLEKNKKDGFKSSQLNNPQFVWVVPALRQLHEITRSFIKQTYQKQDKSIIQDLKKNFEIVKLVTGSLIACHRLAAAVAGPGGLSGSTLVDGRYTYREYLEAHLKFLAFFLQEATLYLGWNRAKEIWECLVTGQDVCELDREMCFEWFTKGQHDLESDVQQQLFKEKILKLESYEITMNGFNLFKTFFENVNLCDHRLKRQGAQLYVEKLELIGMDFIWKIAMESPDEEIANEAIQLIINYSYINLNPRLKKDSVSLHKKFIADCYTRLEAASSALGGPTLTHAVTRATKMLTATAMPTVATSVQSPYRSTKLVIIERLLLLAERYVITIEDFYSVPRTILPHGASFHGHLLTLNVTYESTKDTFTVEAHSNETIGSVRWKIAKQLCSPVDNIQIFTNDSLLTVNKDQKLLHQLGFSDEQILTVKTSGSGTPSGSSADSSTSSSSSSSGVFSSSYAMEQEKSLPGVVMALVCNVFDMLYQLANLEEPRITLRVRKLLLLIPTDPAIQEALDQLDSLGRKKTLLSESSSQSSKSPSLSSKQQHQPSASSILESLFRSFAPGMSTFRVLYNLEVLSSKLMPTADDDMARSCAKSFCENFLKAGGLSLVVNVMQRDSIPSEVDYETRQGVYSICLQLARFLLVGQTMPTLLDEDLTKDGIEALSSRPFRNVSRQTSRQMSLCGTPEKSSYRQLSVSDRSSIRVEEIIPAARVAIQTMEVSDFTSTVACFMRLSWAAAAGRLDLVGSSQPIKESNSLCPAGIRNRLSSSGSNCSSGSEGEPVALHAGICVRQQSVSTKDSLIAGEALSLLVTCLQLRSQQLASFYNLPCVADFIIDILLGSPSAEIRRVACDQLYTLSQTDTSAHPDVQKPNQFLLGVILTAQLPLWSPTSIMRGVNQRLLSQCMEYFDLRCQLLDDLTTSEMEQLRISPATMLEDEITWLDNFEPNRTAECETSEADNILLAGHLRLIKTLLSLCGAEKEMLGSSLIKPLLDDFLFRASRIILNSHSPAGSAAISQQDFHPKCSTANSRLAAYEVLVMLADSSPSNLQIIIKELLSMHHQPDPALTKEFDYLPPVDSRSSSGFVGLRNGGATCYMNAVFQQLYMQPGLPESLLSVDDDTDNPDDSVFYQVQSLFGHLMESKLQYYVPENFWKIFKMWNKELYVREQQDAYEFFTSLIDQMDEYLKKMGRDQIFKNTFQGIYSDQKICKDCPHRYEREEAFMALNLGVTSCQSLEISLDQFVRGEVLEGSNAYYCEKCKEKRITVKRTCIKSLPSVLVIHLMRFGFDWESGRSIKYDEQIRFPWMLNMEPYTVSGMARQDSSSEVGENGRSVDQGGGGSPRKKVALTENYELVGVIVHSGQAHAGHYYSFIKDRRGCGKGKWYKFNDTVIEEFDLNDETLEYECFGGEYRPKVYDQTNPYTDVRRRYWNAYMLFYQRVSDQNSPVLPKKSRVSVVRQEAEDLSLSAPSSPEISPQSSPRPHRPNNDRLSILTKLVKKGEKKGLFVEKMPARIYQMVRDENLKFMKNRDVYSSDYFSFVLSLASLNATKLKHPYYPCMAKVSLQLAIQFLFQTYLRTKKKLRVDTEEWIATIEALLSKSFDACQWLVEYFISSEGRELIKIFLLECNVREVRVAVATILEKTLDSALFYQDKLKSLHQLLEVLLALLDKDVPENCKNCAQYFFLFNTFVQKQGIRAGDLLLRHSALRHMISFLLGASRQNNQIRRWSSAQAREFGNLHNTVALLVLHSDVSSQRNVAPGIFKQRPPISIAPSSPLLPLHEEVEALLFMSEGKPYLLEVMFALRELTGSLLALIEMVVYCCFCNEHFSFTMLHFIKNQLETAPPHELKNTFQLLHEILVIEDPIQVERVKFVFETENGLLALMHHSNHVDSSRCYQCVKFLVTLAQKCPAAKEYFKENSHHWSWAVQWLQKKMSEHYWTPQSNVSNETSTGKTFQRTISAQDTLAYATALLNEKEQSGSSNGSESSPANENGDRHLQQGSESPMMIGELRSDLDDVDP
Summary of the method: as §1

USP25 = target: T3, USP25 (UniProt Q9UHP3)
T3 sequence (whole entry): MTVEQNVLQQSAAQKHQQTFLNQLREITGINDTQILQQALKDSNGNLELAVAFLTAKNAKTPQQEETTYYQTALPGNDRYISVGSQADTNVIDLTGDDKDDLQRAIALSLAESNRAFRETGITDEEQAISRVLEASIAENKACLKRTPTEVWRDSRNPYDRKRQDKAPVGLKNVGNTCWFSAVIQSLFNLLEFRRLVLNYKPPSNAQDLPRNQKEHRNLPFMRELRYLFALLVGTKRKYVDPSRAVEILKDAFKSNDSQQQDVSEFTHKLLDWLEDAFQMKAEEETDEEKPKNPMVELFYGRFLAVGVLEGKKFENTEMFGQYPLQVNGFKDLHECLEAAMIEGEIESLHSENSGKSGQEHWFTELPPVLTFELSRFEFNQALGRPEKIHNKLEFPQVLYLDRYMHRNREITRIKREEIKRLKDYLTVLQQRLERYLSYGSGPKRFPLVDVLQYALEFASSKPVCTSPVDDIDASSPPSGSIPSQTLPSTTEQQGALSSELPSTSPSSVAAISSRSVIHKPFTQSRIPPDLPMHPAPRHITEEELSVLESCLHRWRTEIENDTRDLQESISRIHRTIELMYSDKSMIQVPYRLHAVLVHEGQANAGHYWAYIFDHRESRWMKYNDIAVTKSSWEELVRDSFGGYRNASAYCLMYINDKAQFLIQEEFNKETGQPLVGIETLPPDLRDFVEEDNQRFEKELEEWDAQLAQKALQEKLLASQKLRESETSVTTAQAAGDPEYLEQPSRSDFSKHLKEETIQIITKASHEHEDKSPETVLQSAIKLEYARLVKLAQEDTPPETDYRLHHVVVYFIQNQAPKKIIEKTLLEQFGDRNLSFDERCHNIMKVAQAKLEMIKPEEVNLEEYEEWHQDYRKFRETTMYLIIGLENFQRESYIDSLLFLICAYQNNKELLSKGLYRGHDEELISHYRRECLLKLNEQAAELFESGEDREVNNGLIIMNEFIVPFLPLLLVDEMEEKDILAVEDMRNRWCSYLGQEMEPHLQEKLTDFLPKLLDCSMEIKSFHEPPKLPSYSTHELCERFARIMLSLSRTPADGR
Summary of the method: as §1

USP28 = target: T4, USP28 (UniProt Q96RU2)
T4 sequence (whole entry): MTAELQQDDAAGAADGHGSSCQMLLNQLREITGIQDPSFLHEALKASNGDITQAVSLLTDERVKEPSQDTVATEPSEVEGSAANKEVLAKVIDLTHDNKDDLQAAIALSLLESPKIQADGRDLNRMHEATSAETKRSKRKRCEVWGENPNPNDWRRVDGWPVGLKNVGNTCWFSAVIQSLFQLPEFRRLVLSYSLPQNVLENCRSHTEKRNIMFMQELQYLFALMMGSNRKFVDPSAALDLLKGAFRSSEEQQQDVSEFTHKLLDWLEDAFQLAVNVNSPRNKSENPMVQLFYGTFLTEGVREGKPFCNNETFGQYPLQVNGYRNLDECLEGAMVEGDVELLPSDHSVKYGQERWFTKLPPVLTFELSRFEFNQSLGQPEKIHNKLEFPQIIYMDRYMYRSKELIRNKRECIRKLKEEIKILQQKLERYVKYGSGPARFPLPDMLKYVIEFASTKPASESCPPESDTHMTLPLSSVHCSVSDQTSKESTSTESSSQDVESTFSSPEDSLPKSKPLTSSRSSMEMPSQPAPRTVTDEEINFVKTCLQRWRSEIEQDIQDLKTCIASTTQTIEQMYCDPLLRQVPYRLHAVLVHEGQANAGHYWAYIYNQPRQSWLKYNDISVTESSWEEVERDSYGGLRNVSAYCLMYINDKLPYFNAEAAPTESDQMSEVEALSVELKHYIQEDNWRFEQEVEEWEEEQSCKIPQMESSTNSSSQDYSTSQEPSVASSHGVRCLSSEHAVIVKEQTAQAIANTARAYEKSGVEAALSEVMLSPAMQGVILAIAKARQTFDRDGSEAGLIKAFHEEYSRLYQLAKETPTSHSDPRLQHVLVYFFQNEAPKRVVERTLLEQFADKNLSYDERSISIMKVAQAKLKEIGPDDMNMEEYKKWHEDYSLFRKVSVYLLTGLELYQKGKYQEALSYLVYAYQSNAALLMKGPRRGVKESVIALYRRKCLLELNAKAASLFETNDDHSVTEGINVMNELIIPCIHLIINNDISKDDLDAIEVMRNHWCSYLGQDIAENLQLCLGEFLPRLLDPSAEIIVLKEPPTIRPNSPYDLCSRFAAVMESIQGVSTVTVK
Summary of the method: as §1

Measured: log2 ratio of Biotin-Ahx-Ub-VS probe labelling

CCN(Cc1ccc(C#N)cc1F)C(=O)CCl
inactive: USP19 -0.28 | USP22 -0.094 | USP24 -0.741 | USP25 -0.659 | USP28 -0.624
